High-throughput results from PubChem BioAssay.
A selection: hits, their analogues and other compounds. The true share with any hit is near 2.7%.
IP6K1 inhibitor – inhibitors of human IP6K1; activity change, % (series mostly up to about 58 µM); Q92551; 140,000 compounds, 0.81% hits; IP6K1 kinase, ADP-Glo luminescence, 2 h; hits give low values; in the data active means activity change below about -25%
Target sequence (Q92551 whole entry, looked up): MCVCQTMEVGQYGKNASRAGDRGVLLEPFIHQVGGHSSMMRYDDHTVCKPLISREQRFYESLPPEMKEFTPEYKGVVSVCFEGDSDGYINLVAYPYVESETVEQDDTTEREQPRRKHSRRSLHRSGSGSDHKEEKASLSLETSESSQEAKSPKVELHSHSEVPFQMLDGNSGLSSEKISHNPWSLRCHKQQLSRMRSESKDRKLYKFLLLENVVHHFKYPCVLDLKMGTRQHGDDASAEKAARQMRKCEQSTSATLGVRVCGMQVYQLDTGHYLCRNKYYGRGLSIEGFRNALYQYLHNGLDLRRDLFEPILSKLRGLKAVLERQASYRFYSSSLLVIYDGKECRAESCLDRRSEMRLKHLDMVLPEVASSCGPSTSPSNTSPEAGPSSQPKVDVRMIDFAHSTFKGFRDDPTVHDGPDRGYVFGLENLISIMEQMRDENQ
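ADP-Glo luminescence measures ADP made by human IP6K1 during a 2 h RT reaction with ATP/IP6 (mix at 1.3 mM/130 uM); top library doses 57.5 and 19.1 uM final.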
KDM5B inh – blocks human KDM5B histone demethylase activity; Q9UGL1; KDM5B demethylase, FDH-coupled NADH fluorescence (FDH is formaldehyde dehydrogenase); Potency, µM (highest dose often 57.7 µM), actives largely listed as inhibitors; 220,000 compounds, 2.6% hits; AID 1347165; further: nearly all actives have a fitted effect of over 70% in size
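Coupled FDH/NAD⁺ fluorescence readout. KDM5BΔAP 200 nM final; compound titration, 10 min RT preincubation; substrate mix 12.5 µM H3K4me3, 25 µM 2-OG, 50 µM Fe(II), 100 µM ascorbate, 0.25 mM NAD⁺, 0.25 U/mL FDH; ΔRFU over 30 min.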
IP6K1 inh cnf – confirmation of human IP6K1 inhibitors; shares compounds with IP6K1 inhibitor; recombinant IP6K1 kinase, ADP-Glo luminescence, 2 h; Potency, µM (highest dose often 49 µM), most hits filed as inhibitors; 1,200 compounds, 13% hits; AID 1645852; further: nearly all actives have a fitted effect of over 65% in size
Numbers stand for hits; 0 = inactive; ? = inconclusive; - = no result shown. Unless noted, the call rests on the fitted dose curve; in most records, active means well fitted inhibition curve with a large enough effect; inconclusive means small, poorly fitted or top-dose-only effect; inactive means no such curve, though single readings can be large or run the other way.

SMILES | IP6K1 inhibitor | KDM5B inh | IP6K1 inh cnf
CCc1ccc(C(=O)N(CC)CC)o1 | - | 0 | -
CCOC(=O)C1CCCN(C(=O)c2ccc3c(c2)sc2nc(-c4cccc(OC)c4)cn23)C1 (stereo not given) | -31 | ? | 0
CCCC(NC(=O)c1ccnc(Cl)c1)c1ccccc1 (stereo not given) | - | 0 | -
O=C(N/N=C/c1ccsc1)c1cccs1 | - | 0 | -
Cc1cc(C)cc(Nc2nc(-c3cccnc3)nc3ccccc23)c1 | - | 0 | -
NC(=O)NCC(=O)N[C@H]1CC[C@H](Nc2nccc(-c3ccncc3)n2)C1 | 0 | ? | -
Cn1ncc2c(C(=O)NCC3CC3)cc(-c3ccc(Cl)nc3)nc21 | 0 | - | -
COc1ccc2c3c1CN(C)CC3=CC(C)(C)CO2 | 0 | - | -
Cc1cc(NC(=O)NCC(c2ccc(C)o2)N2CCOCC2)no1 (stereo not given) | - | 0 | -
CSCCCNC(=S)Nc1cccc(Br)c1 | - | 0 | -
O=C(O)c1ccc(-c2ncc3cnc(-c4cccc(F)c4)cn23)cc1 | -29.7 | 35.5µM | ?
O=C(NCC1CC1)c1cc(Br)cn2ccnc12 | 0 | ? | -
CCCC(=O)OCOC(=O)C1=C(C)NC(C)=C(C(=O)OC)C1c1cccc(Cl)c1Cl (stereo not given) | 0 | - | 0
O=C(NC(NC(=O)c1cccc(Cl)c1)c1ccccc1)c1cccc(Cl)c1 | - | 0 | -
CCc1ccc(Nc2ncncc2-c2nc(-c3ccccc3)no2)cc1 | 0 | 0 | -
N#CCCn1cc(C(=O)Nc2ccccc2)c(-c2cccs2)n1 | - | 0 | -
Cc1cccc(C(=O)N2CCC(Cc3nc(-c4cnccn4)no3)CC2)c1 | -27.1 | 0 | 0
COc1ccc(OC)c(/C=N/OCc2c(Cl)cccc2Cl)c1 | - | 0 | -
Cc1cc(Nc2nc(-c3ccccc3)nc3ccccc23)n[nH]1 | -26.2 | - | ?
CSc1ccc(CCNC(=O)Cn2nc(C)n3c(cc4sccc43)c2=O)cc1 | -80.1 | 0 | 0
O=C(C1CCCN(Cc2cccc(-c3ccc(F)cc3F)c2)C1)N1CCCC1 (stereo not given) | 0 | - | -
COc1ccc(-c2cn3c(n2)sc2cc(C(=O)NCCCN4CCCCC4)ccc23)cc1 | 0 | ? | -
Cc1c(C(=O)Nc2cccc(C(F)(F)F)c2)sc2nc[nH]c(=O)c12 | -32 | ? | ?
Cc1ccc(-c2ccc3nnc(CNC(=O)Cc4ccc(F)cc4)n3n2)cc1C | 0 | ? | -
COc1ccc(NC(=O)c2c(NCc3ccc(N(C)C)cc3)sc3c2CCC3)cc1 | -27 | ? | 0
SMILES | IP6K1 inhibitor | KDM5B inh | IP6K1 inh cnf
O=C(Nc1ccc(Oc2ccccc2)cc1)O[C@@H]1CO[C@H]2[C@@H]1OC[C@@H]2Nc1nccc(-c2cccs2)n1 | 0 | 0 | -
COc1cc2c(cc1OC)C(C[C@H]1CN(C(=O)c3cccnc3)CC[C@H]1CC(=O)O)=NCC2 | 0 | 0 | -
OCCC1CCN(c2ccc(-c3nc(CCCc4ccccc4)no3)cn2)CC1 | 0 | 0 | -
CCOc1ccc(CNC(=O)C2CCCN(c3nn4cc(-c5ccc(F)cc5)nc4s3)C2)cc1 (stereo not given) | 0 | 0 | -
COCCCNc1nc(NCc2ccccc2OC)c2cnn(C)c2n1 | -30 | ? | 0
COc1ccc(CN2CCc3nc(C)nc(-c4ccc(OC)cc4)c3CC2)cc1 | 0 | 0 | -
CCOCC1(C)COc2ccc(C(=O)N(C)Cc3ccccc3)cc2N1 (stereo not given) | 0 | 0 | -
COc1ccc(CN2CCCC3(C2)CN(C)C(=O)O3)cc1C(=O)O (stereo not given) | 0 | 0 | -
CCC(=O)N1CCC(Oc2ccc(NC(=O)NCc3ccccc3)cn2)C1 (stereo not given) | 0 | ? | -
CCC[C@H](NC(=O)C(C#N)=Cc1cccc(Br)n1)c1ccccc1 | - | - | ?
Cc1ccc2c(c1)N(C(=O)N1CCC(C(=O)NCCC3=CCCCC3)CC1)CC(C)O2 (stereo not given) | -38.9 | 0 | 0
CCn1c(CO)nnc1C1CC(NC(=O)c2ccc3nc(C)oc3c2)C1 (stereo not given) | 0 | 0 | -
Cc1ccc(C(=O)N2CCC(Cc3nc(C(C)C)no3)CC2)cc1C | -27.1 | 0 | 0
CCCOc1ccc(C(=O)NC2CCCCNC2=O)cc1OCCC (stereo not given) | - | 0 | -
COc1ccc(-c2cn3c(n2)sc2cc(C(=O)NCCCN4CCCCCC4)ccc23)cc1 | -62 | ? | 0
COc1ccc(-c2ccc3c(c2)C(=O)N2CCN(C(=O)c4ccccc4)C[C@@H]2C(=O)N3)cc1 | 0 | ? | -
CN(CCC#N)C(=O)CSc1nc(C2CC2)nc2ccccc12 | - | 0 | -
COc1ccc(CN2CCN(c3cc(N(C)C)ncn3)CC2CCO)c(C)c1C (stereo not given) | -35.3 | ? | 0
COCCCNc1nc(NCc2ccc(C)cc2)c2cnn(C)c2n1 | -36 | ? | 0
